Screening results deposited in PubChem by several laboratories.
MEKK2 mut-MEK5: signal of MEK5 binding to mutant human MEKK2 PB1 domain. percent response, % at 10 µM. 290,000 tested, 0.35% active. bead flow cytometry, Alexa488-MEK5 binding to MEKK2 mutant; in the data active = percent response above about 24%, passing the limit was not always enough
UBC13 polyUb: human UBC13 polyubiquitination inhibition; inhibition, % at 20 µM; AID 485273; P61088; 330,000 tested, 0.47% active; UBC13 polyubiquitin chain formation, TR-FRET; in the data active = inhibition above about 45%, passing the limit was not always enough
MEKK2wt PB1 HTS: raises or lowers MEK5 binding to wildtype human MEKK2 PB1 domain; Q9Y2U5; bead flow cytometry, Alexa488-MEK5 binding to MEKK2 WT; actives lie on both sides; binding response (% of control), % at 10 µM; 290,000 tested, 1.1% active; in the data active = binding response below about 67% or above about 130%
MEKK3 PB1 HTS: raises or lowers MEK5 binding to the human MEKK3 PB1 domain; binding response (% of control), % at 10 µM; Q99759; 290,000 tested, 1.4% active; bead-based flow cytometry, Alexa488-MEK5 binding to MEKK3; actives lie on both sides; 0 = blocked by unlabeled MEK5, 100 = vehicle;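 active = binding response more than 3 SD above or below the average of its plate-row segment, actives on both sides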;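 note: Alexa488 bead fluorescence after subtracting the streptavidin-only scavenger bead signal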
Target sequence (Q99759 whole entry, looked up, the tested form may be a part): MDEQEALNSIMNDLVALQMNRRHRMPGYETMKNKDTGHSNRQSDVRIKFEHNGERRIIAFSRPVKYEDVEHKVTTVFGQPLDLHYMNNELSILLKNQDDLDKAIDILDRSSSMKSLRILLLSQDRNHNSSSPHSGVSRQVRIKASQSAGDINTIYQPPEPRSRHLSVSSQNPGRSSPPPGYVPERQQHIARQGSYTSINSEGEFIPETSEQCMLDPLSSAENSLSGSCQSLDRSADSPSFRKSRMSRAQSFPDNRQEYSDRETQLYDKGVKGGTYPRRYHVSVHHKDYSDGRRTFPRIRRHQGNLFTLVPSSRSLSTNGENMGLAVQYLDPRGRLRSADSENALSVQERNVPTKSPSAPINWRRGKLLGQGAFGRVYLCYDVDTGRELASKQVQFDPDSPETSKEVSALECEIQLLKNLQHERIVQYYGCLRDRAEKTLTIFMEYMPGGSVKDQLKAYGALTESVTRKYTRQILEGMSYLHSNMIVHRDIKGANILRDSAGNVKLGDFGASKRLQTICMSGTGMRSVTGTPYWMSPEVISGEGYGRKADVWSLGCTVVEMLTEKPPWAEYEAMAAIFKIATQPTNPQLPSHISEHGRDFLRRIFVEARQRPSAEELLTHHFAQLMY
MEKK2wt confirm: raises or lowers MEK5 binding to wildtype human MEKK2, retest. shares compounds with MEKK3 PB1 HTS. bead flow cytometry, Alexa488-MEK5 binding to MEKK2 WT; actives lie on both sides. binding response (% of control), % at 10 µM. 5,900 tested, 2.4% active; in the data active = binding response below about 16% or above about 210%; inactive = in between
MEKK2mut confirm: signal of MEK5 binding to mutant human MEKK2, retest; percent response, % at 10 µM; bead flow cytometry, Alexa488-MEK5 binding to MEKK2 mutant; shares compounds with MEKK3 PB1 HTS; 5,900 tested, 2% active; in the data active = percent response mostly above about 71%, no sharp cut-off; inactive = mostly below about 38%;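 note: higher means compound restores mutant binding toward wildtype level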
MEKK3-MEK5 inh: confirmation of inhibitors of MEK5 binding to human MEKK3 | shares compounds with MEKK3 PB1 HTS | bead flow cytometry, Alexa488-MEK5 binding to MEKK3; stronger effect = lower value | binding response (% of control), % at 10 µM | 5,900 tested, 1.8% active;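 active = binding response below 72% of control, or above a set upper limit, though filed actives all read lower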
Numbers stand for hits; - = inactive; ? = inconclusive; . = no result given; [ ] = another dose, or the depositor's remark. Most compounds without a hit are left out; they make up all but 2.3% or so of the library.

SMILES | MEKK2 mut-MEK5 | UBC13 polyUb | MEKK2wt PB1 HTS | MEKK3 PB1 HTS | MEKK2wt confirm | MEKK2mut confirm | MEKK3-MEK5 inh
CCCCCC[C@@H]([C@@H](C)O)n1cnc2c(N)ncnc21 | - | - | - | - | . | . | .
Cc1cccc(C)c1NC(=O)Cn1nnc(-c2ccc(CN3CCC(C)CC3)cc2)n1 | - | - | - | 144 | - | - | -
CN(C)C(=O)C(CCN1CCC(O)(c2ccc(Cl)cc2)CC1)(c1ccccc1)c1ccccc1 | - | - | 150 | - | - | - | -
Cc1ccc(-c2n[nH]c(=S)n2/N=C/c2ccc(C)o2)cc1 | - | - | - | 151.0 | - | - | -
CC(NC(=O)C(C)(C)C)c1nc2ccccc2n1C (centres undefined) | - | - | 0.0[inhibitor] | 0.0[inhibitor] | - | - | -
CC(C)(C)c1cc(C(=O)Nc2ccc(F)cc2)n(Cc2ccc(F)cc2)n1 | - | - | - | - | . | . | .
O=C(/C=C/c1ccc(Cl)c([N+](=O)[O-])c1)Nc1cccc(NC(=O)c2ccco2)c1 | - | - | - | 143.0 | - | - | -
COC(=O)c1ccccc1OCCCCN1CC(C)OC(C)C1 (centres undefined) | - | - | - | 152 | - | - | -
COc1ccc(/C=N/NS(=O)(=O)c2ccc(F)cc2)cc1CN1CCSCC1 | - | - | - | - | . | . | .
Cc1ccc(SCc2nc3ccccc3[nH]2)cc1 | - | - | 2.0[inhibitor] | 2.0[inhibitor] | - | - | -
C=CC[C@H]1CC(Cc2ccccc2)=C[C@H](CC=C)N1 | - | - | - | - | . | . | .
COc1ccc(Nc2nc(-c3cccc([N+](=O)[O-])c3)nc3ccccc23)cc1 | - | - | 141.0 | - | - | - | -
O=C(c1ccc2ccccc2c1)c1c[nH]cc1-c1ccccc1 | - | - | - | 129 | - | - | -
CCCCn1c(O)c(/C=C/C=C/C=Nc2ccccc2)sc1=S | - | - | -5.0 | 21[inhibitor] | - | - | 35
Cc1cccc(NC(=O)CN2C(=O)N/C(=C\c3ccc(-c4cccc(C(=O)O)c4)o3)C2=O)c1 | - | - | 52[inhibitor] | 70[inhibitor] | - | - | -
Cc1ccc(C(=O)C2(C)C3c4cc(Br)ccc4OC(=O)C32C(=O)c2ccco2)cc1 (centres undefined) | - | - | 39[inhibitor] | 24[inhibitor] | - | - | -
Cc1ccc([N+](=O)[O-])c(OCCN2CCCCCC2)c1 | - | - | - | - | . | . | .
C=CCOc1ccc(C(=O)Nc2ncn[nH]2)cc1 | - | - | - | - | . | . | .
N#Cc1cccc(NC(=O)CSc2ccc3c4c(cccc24)C(=O)c2ccccc2-3)c1 | - | . | - | - | . | . | .
CC(OC(=O)c1nccnc1N)C(=O)Nc1ccc(S(=O)(=O)N2CCCC2)cc1 (centres undefined) | . | - | . | . | . | . | .
CCn1c2ccccc2c2nc3cc(OC)c(OC)cc3nc21 | - | - | - | - | . | . | .
CCOC(=O)C1CCN(C(=O)CCc2nnc3ccc(N4CCC(C)CC4)nn23)CC1 | - | - | - | - | . | . | .
Cc1cccc(NC(=O)c2ccc([N+](=O)[O-])cc2Cl)n1 | - | - | - | 137 | - | - | -
CC(C)(c1ccccc1)c1ccc(OCCCNCCO)cc1 | - | - | 145 | - | - | - | -
O=Cc1cnc(N2CCN(c3ccccc3)CC2)s1 | - | - | - | - | . | . | .
SMILES | MEKK2 mut-MEK5 | UBC13 polyUb | MEKK2wt PB1 HTS | MEKK3 PB1 HTS | MEKK2wt confirm | MEKK2mut confirm | MEKK3-MEK5 inh
Cc1ccc(Nc2cc(C)c3c(O)cccc3n2)cc1C | - | - | - | - | . | . | .
CCCCN(CCCNC(=O)c1ccc2nc(N3CCOCC3)sc2c1)Cc1ccccc1 | - | - | 158 | - | - | - | -
CCOC(=O)/C(C#N)=C/c1cc2ccccc2nc1N1CCOCC1 | - | - | - | 66[inhibitor] | - | - | -
CCOC(=O)c1ccc(NC(=O)CN2C(=O)CSCC2=O)cc1 | - | - | - | 132 | - | - | -
CCOC(=O)C1CC(C)=C(C)CC1C(=O)O (centres undefined) | - | - | - | - | . | . | .
Cc1cc(C)n2nc(-c3ccsc3-n3c(C)ccc3C)cc2n1 | - | - | 9.0[inhibitor] | - | - | - | -
COCC(=O)N(C)C[C@H]1N[C@@](C)(C(=O)OC)[C@H]2C(=O)N(Cc3ccccc3)C(=O)[C@@H]12 | . | - | . | . | . | . | .
O=C(NCc1cccnc1)c1c(O)c2cccc3c2n(c1=O)CCC3 | - | ? | - | - | . | . | .
CSc1nnc(-c2nnc(SC)n2-c2ccccc2)n1-c1ccccc1 | - | - | 35[inhibitor] | 22[inhibitor] | - | - | -
COc1cccc(OC)c1-c1nn2c(-c3cc(-c4ccccc4)n[nH]3)nnc2s1 | - | - | - | 78[inhibitor] | - | - | 48
CC[C@@]1(C(=O)OC)N[C@H](CN(C)C(=O)Nc2ccc(C)cc2)[C@@H]2C(=O)N(C)C(=O)[C@@H]21 | . | - | . | . | . | . | .
O=C(CN1C(=O)C2CCCCC2C1=O)OCC(=O)c1ccc(Cl)s1 (centres undefined) | - | - | - | - | . | . | .
CCOC(=O)C1CCN(C(=O)CCc2ccc(S(=O)(=O)NCC(C)C)cc2)CC1 | 26 | - | - | - | - | - | -
Cc1cc([N+](=O)[O-])c(NCCCCCCO)c([N+](=O)[O-])c1 | - | - | - | - | . | . | .
CCOC(=O)c1ccccc1-c1csc(N)n1 | - | - | - | - | . | . | .
Cc1cc(C(C)(C)C)ccc1OCCOCCN1CCCC1 | - | - | - | 136.0 | - | - | -
COc1ccc(C(=O)CSc2n[nH]c(C)n2)cc1[N+](=O)[O-] | - | - | - | 46.0[inhibitor] | - | - | -
C=CCNC(=S)NNc1nc2sc3c(c2c(=O)[nH]1)CC(C)(C)OC3 | - | - | - | - | . | . | .
Cc1ccc(/C=N/Nc2cc(C)nc(NCc3ccccc3)n2)cc1 | 63 | - | 199 | - | - | - | -
COc1ccc(CCNC(=O)c2c(-c3ccccc3Cl)noc2C)cc1 | - | - | - | - | . | . | .
Cc1cc(N/N=C/c2ccc(Cl)cc2Cl)nc(NCc2ccccc2)n1 | - | - | 161 | - | - | - | -
COCCNc1nnc(SCC(=O)Nc2sc3c(c2C(=O)c2ccccc2)CCCC3)s1 | - | - | - | 131.0 | - | - | -
O=C1CCC(C(=O)O)N1 (centres undefined) | - | - | - | - | . | . | .
CN1C(=CC=C2C=C(I)C(=O)C(I)=C2)C(C)(C)c2ccccc21 | - | . | -1.0[inhibitor] | 40.0[inhibitor] | - | - | 68.0
Cc1cccc2cc3c(N)c(C(=O)Nc4ccc(N5CCOCC5)cc4)sc3nc12 | - | - | - | - | . | . | .
O=C(NCc1ccc(Cl)cc1)C1CCN(c2nnc(N3CCCC3=O)s2)CC1 | - | - | - | - | . | . | .
Cc1ccc(N2CC(=O)Nc3c(oc4nc(-c5ccccc5)cc(C)c34)C2=O)cc1 | - | - | - | - | . | . | .
Cc1ccc(-n2nc(C)c3cc(C(=O)O)sc32)cc1 | - | - | - | - | . | . | .
